# Experimental data reported in article PMC7862700, “An all-to-all approach to the identification of sequence-specific readers for epigenetic DNA modifications on cytosine”.
# Assays:
# Experiment in all cases: DAPPL (digital affinity profiling via proximity ligation, sequencing); 10 mM Tris-HCl pH 7.5, 50 mM NaCl, 1 mM DTT, 4% glycerol, room temperature, 30 min; GST-TFs on glutathione beads, 16-mer random dsDNA library, 0.1% formaldehyde crosslink after washing; high values mean tight binding
# [1] = target: T1, FLI1 (Homo sapiens, UniProt Q01543 1-452); settings: protein: recombinant; tags: N-terminal GST; dsDNA, one strand shown
# T1 sequence: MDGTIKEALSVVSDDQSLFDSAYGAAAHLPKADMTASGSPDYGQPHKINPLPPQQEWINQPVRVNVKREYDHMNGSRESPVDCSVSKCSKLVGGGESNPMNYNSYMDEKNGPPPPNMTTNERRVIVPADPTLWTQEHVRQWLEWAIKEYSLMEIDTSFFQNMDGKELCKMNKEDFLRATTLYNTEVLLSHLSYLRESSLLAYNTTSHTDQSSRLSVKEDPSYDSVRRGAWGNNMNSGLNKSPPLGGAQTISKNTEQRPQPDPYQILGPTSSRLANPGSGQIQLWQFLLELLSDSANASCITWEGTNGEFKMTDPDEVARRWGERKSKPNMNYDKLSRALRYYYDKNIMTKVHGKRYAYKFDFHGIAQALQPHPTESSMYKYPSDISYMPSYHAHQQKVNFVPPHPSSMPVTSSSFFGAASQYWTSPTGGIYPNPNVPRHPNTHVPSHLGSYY
# Outline: (§1)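 In yeast, human transcription factors were expressed with a GST fusion, then pulled down on glutathione beads and given DNA barcodes. Pooled with a tag-only sample, they were exposed to 200 nmole of a 16-mer random double-stranded DNA library (Tris/NaCl/DTT/glycerol buffer, room temperature, 30 min), washed, crosslinked with 0.1% formaldehyde, proximity-ligated using BsaI/T4 ligase for 1 h at 37 °C, PCR-amplified and read on an Illumina NextSeq500. Each hexamer's frequency of reads for a factor, divided by the matching frequency for the tag-only sample, gives the binding signal.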
# [2] = target: T2, ELK1 (Homo sapiens, UniProt P19419 1-428); settings: protein: recombinant; tags: N-terminal GST; dsDNA, one strand shown
# T2 sequence: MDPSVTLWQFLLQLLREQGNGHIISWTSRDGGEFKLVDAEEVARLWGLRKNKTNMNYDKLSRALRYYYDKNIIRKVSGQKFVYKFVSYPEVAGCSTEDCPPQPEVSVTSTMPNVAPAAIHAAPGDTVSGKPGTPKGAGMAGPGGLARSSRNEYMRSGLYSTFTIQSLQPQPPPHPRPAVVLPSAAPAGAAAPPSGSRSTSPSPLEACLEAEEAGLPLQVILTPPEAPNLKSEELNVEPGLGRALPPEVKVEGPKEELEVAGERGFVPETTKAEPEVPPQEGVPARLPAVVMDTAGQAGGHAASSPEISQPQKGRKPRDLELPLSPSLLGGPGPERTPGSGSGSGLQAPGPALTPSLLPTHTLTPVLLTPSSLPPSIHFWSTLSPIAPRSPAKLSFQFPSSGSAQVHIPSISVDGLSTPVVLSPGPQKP
# Outline: as §1
# [3] = target: T3, GABPA (Homo sapiens, UniProt Q06546 1-454); settings: protein: recombinant; tags: N-terminal GST; dsDNA, one strand shown
# T3 sequence: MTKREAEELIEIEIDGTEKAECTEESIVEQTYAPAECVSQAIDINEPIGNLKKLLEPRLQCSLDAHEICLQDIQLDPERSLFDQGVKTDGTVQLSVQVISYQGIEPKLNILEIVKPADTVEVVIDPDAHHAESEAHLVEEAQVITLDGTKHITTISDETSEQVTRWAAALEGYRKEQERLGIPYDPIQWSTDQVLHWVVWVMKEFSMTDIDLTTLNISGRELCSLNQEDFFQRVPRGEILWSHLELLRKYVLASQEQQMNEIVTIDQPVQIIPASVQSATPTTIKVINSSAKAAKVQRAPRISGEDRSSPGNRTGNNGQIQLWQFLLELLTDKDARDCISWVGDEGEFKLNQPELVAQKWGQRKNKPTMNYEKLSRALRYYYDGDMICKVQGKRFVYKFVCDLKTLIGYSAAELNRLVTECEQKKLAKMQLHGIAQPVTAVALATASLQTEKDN
# Outline: as §1
# [4] = target: T4, ERG (Homo sapiens, UniProt P11308 1-479); settings: protein: recombinant; tags: N-terminal GST; dsDNA, one strand shown
# T4 sequence: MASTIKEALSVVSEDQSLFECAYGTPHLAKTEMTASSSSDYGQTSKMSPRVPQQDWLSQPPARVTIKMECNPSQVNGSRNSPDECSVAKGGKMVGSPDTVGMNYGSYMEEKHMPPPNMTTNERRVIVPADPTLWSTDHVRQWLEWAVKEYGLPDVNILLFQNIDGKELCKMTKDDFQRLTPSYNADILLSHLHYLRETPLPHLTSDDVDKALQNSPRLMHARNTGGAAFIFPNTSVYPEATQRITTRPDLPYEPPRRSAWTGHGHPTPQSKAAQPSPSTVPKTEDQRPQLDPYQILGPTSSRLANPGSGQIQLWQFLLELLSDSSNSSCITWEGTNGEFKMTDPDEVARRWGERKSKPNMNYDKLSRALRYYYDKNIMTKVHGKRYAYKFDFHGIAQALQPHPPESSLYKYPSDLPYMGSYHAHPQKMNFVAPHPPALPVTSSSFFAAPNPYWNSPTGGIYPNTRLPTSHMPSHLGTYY
# Outline: as §1
# [5] = target: ELF1 (Homo sapiens, UniProt P32519 1-619); settings: protein: recombinant; tags: N-terminal GST; dsDNA, one strand shown
# Outline: as §1
# [6] = target: T5, EHF (Homo sapiens, UniProt Q9NZC4 1-300); settings: protein: recombinant; tags: N-terminal GST; dsDNA, one strand shown
# T5 sequence: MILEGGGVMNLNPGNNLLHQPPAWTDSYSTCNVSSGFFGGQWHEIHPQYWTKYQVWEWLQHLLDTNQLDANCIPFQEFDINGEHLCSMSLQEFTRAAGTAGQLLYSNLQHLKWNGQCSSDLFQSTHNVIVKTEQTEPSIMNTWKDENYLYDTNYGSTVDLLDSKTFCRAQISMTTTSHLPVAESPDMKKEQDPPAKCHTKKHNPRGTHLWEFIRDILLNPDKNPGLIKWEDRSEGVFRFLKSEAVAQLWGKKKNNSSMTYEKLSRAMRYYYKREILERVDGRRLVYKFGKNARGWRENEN
# Outline: as §1
# [7] = target: SPI1 (Homo sapiens, UniProt P17947 1-270); settings: protein: recombinant; tags: N-terminal GST; dsDNA, one strand shown
# Outline: as §1
# [8] = target: SPIB (Homo sapiens, UniProt Q01892 1-262); settings: protein: recombinant; tags: N-terminal GST; dsDNA, one strand shown
# Outline: as §1
# [9] = target: T6, ELK3 (Homo sapiens, UniProt P41970 1-407); settings: protein: recombinant; tags: N-terminal GST; dsDNA, one strand shown
# T6 sequence: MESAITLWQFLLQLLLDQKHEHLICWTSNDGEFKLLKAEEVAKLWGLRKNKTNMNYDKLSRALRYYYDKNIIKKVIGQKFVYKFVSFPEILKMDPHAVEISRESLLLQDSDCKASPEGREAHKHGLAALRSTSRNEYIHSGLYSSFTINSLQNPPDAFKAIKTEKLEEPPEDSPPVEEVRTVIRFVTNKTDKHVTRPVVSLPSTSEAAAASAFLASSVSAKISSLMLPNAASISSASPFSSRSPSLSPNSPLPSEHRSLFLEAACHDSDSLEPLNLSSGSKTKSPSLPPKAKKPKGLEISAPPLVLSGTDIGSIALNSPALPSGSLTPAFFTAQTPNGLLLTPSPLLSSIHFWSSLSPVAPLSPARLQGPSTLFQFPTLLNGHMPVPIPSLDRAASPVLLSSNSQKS
# Outline: as §1
# [10] = target: T7, FEV (Homo sapiens, UniProt Q99581 1-238); settings: protein: recombinant; tags: N-terminal GST; dsDNA, one strand shown
# T7 sequence: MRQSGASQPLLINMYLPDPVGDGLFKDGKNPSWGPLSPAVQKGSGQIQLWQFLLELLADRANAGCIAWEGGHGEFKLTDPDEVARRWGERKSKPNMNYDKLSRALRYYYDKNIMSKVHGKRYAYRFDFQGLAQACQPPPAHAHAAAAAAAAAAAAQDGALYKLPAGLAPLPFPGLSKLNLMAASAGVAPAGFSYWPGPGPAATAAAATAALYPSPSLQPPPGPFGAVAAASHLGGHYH
# Outline: as §1
# [11] = target: ETV5 (Homo sapiens, UniProt P41161 1-510); settings: protein: recombinant; tags: N-terminal GST; dsDNA, one strand shown
# Outline: as §1
# [12] = target: HSF1 (Homo sapiens, UniProt Q00613 1-529); settings: protein: recombinant; tags: N-terminal GST; chain copies: 3; dsDNA, one strand shown
# Outline: as §1
# [13] = target: T8, SPIC (Homo sapiens, UniProt Q8N5J4 1-248); settings: protein: recombinant; tags: N-terminal GST; dsDNA, one strand shown
# T8 sequence: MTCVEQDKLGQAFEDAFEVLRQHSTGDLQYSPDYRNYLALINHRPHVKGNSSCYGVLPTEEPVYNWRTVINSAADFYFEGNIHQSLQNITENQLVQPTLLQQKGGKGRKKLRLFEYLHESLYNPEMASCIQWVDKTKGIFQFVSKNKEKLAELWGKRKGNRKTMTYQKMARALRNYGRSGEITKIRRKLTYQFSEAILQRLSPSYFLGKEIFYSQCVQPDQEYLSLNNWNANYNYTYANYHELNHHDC
# Outline: as §1
# [14] = target: ELF4 (Homo sapiens, UniProt Q99607 1-663); settings: protein: recombinant; tags: N-terminal GST; dsDNA, one strand shown
# Outline: as §1
# [15] = target: T9, ELK4 (Homo sapiens, UniProt P28324-2 1-405); settings: protein: recombinant; tags: N-terminal GST; dsDNA, one strand shown
# T9 sequence: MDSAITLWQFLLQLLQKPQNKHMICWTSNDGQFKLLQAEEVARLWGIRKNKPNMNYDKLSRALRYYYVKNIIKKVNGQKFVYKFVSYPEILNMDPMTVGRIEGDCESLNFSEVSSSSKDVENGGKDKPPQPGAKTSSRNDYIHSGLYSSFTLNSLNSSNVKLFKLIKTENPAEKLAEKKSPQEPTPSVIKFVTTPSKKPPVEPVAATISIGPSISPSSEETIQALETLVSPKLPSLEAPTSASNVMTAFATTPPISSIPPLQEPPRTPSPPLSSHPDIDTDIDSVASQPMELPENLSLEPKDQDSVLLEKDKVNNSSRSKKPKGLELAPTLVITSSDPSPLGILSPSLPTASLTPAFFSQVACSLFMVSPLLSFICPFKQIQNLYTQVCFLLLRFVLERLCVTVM
# Outline: as §1
# [16] = target: T10, ETV2 (Homo sapiens, UniProt O00321 1-342); settings: protein: recombinant; tags: N-terminal GST; dsDNA, one strand shown
# T10 sequence: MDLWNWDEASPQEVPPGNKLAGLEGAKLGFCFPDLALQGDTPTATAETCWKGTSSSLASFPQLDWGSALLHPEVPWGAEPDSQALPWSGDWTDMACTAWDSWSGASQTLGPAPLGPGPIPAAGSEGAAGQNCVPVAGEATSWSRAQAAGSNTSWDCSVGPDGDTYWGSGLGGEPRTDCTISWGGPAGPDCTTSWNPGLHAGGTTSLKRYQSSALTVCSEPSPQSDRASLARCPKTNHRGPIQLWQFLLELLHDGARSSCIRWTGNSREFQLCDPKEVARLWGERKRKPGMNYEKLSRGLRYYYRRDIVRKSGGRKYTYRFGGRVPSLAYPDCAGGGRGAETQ
# Outline: as §1
# [17] = target: T11, ELF3 (Homo sapiens, UniProt P78545 1-371); settings: protein: recombinant; tags: N-terminal GST; dsDNA, one strand shown
# T11 sequence: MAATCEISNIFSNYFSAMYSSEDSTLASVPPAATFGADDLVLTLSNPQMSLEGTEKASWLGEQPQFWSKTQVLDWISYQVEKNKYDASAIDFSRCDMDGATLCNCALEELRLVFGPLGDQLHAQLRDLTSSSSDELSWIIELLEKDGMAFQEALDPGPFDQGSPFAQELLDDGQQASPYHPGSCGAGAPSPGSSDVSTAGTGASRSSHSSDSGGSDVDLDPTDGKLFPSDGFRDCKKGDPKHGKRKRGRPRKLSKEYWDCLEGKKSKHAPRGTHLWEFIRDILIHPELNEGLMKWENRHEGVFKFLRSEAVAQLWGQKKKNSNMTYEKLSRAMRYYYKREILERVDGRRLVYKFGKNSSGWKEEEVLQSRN
# Outline: as §1
# [18] = target: ETV1 (Homo sapiens, UniProt P50549 1-477); settings: protein: recombinant; tags: N-terminal GST; dsDNA, one strand shown
# Outline: as §1
# ETV5, sequence (P41161 whole entry): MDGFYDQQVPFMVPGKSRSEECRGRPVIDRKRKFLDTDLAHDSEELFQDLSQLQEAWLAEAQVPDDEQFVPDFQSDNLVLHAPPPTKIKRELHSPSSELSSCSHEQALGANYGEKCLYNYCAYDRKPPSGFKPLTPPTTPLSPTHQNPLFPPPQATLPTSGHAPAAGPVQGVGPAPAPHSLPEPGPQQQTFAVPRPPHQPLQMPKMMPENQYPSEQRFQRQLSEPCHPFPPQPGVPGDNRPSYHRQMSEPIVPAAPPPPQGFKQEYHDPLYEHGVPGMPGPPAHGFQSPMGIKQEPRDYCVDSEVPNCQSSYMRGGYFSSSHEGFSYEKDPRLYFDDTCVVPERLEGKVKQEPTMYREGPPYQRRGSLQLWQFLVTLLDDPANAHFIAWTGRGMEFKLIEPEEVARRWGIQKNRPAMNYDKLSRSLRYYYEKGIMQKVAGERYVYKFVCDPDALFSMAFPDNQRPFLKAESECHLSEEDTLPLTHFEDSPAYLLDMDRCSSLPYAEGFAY
# ETV1, sequence (P50549 whole entry): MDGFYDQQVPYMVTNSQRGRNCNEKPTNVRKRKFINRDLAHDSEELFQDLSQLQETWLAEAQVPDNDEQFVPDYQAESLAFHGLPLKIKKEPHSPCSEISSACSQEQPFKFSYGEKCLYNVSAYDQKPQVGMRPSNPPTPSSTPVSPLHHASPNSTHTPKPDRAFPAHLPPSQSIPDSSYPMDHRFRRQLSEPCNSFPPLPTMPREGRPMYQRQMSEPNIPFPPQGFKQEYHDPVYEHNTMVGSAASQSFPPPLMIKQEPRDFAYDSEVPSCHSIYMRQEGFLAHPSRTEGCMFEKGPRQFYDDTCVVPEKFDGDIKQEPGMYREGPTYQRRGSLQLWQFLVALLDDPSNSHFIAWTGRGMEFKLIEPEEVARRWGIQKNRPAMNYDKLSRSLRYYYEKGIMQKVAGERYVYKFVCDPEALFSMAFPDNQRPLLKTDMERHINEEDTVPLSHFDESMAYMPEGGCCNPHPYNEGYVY
# HSF1, sequence (Q00613 whole entry): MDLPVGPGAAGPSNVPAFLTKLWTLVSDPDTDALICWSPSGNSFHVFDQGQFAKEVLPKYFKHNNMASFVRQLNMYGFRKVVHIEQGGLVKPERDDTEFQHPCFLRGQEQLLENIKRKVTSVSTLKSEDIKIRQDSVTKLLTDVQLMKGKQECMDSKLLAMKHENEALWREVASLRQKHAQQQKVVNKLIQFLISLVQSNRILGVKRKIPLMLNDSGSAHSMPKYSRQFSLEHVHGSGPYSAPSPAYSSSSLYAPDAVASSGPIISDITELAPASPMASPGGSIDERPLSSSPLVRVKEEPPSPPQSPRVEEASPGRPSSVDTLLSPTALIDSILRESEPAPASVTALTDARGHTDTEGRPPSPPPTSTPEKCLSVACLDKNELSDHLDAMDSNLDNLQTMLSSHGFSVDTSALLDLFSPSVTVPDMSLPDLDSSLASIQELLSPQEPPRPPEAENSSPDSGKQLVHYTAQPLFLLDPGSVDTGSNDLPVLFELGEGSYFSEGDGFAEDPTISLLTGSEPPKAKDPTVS
# ELF1, sequence (P32519 whole entry): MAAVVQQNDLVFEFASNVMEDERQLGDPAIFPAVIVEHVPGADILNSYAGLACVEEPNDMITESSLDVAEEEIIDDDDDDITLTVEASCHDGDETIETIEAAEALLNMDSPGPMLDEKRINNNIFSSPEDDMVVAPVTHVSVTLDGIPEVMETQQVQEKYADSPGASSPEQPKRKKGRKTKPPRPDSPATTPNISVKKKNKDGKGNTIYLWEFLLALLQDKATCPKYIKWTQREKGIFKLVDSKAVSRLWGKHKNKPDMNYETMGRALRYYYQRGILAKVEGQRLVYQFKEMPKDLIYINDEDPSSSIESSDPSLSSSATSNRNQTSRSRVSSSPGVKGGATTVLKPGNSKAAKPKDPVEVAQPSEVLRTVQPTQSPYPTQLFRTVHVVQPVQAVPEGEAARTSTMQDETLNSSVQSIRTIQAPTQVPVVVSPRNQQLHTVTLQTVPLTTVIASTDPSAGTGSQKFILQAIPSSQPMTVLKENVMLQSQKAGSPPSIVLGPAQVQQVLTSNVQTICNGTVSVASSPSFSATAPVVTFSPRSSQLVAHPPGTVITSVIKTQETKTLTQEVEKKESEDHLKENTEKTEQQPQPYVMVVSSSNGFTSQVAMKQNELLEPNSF
# SPIB, sequence (Q01892 whole entry): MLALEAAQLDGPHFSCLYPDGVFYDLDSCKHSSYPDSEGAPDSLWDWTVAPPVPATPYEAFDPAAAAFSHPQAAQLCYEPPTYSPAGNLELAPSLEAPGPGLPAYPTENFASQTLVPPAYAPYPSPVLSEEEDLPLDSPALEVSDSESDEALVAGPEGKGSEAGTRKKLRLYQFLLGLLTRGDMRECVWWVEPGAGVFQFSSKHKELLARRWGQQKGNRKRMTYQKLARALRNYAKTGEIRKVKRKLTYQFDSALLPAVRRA
# ELF4, sequence (Q99607 whole entry): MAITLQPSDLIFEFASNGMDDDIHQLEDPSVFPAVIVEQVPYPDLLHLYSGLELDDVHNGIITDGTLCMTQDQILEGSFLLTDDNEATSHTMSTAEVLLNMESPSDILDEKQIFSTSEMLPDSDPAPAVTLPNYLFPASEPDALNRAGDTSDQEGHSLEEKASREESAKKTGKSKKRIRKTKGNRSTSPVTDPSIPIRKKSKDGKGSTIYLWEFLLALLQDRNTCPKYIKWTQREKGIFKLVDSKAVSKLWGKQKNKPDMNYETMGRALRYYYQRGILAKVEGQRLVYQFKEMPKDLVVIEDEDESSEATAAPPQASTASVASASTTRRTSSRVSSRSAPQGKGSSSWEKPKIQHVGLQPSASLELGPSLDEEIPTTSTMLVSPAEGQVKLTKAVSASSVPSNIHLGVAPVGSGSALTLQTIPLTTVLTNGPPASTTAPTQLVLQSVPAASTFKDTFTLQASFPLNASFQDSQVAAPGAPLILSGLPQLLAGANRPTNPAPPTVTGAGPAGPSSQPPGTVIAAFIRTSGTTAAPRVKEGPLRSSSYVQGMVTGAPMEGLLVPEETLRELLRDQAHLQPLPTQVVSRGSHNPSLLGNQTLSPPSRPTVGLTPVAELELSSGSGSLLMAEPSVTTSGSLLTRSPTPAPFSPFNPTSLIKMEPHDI
sequence,measurement,setting,value
GGTTCC,binding signal,[1],"1.52 fold enrichment (6-mer frequency, TF over GST control)"
same,binding signal,[2],"1.64 fold enrichment (6-mer frequency, TF over GST control)"
same,binding signal,[3],"1.37 fold enrichment (6-mer frequency, TF over GST control)"
same,binding signal,[4],"1.54 fold enrichment (6-mer frequency, TF over GST control)"
same,binding signal,[5],"1.53 fold enrichment (6-mer frequency, TF over GST control)"
same,binding signal,[6],"1.59 fold enrichment (6-mer frequency, TF over GST control)"
same,binding signal,[7],"1.75 fold enrichment (6-mer frequency, TF over GST control)"
same,binding signal,[8],"1.59 fold enrichment (6-mer frequency, TF over GST control)"
same,binding signal,[9],"1.52 fold enrichment (6-mer frequency, TF over GST control)"
same,binding signal,[10],"1.68 fold enrichment (6-mer frequency, TF over GST control)"
same,binding signal,[11],"1.57 fold enrichment (6-mer frequency, TF over GST control)"
same,binding signal,[12],"1.13 fold enrichment (6-mer frequency, TF over GST control)"
same,binding signal,[13],"1.38 fold enrichment (6-mer frequency, TF over GST control)"
same,binding signal,[14],"1.44 fold enrichment (6-mer frequency, TF over GST control)"
same,binding signal,[15],"1.38 fold enrichment (6-mer frequency, TF over GST control)"
same,binding signal,[16],"1.32 fold enrichment (6-mer frequency, TF over GST control)"
same,binding signal,[17],"1.7 fold enrichment (6-mer frequency, TF over GST control)"
same,binding signal,[18],"1.63 fold enrichment (6-mer frequency, TF over GST control)"
